# Measured values: the supplement of paper PMC12669032
# Values without a mark were called inactive.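 How the source made its calls: active = AUC reduced over 20% with Padj below 0.05 in at least 2 of 3 replicates; inactive = otherwise.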
# Assays:
# Assay in all cases: growth AUC relative to DMSO control (median of replicates) (fraction); higher = more growth (less inhibition), active = hit call of the paper
# Conditions in all cases: 20 µM; 24 h
# [1] = system: Akkermansia muciniphila
# Procedure, shortened: (§1)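 Each value is the median of three biological replicates, grown on separate days, of a gut bacterial monoculture incubated anaerobically at 37 °C in mGAM with 20 µM compound (1% DMSO). Cultures started at OD600 0.05 and were read at OD600 hourly for 24 h, with the minimum OD set to 0. Area under the growth curve was normalised to the plate median of solvent-only wells, or to row and column medians on the industrial chemical plate.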
# [2] = system: Bacteroides caccae
# Procedure, shortened: as §1
# [3] = system: Bacteroides clarus
# Procedure, shortened: as §1
# [4] = system: Bacteroides dorei
# Procedure, shortened: as §1
# [5] = system: Bacteroides stercoris
# Procedure, shortened: as §1
# [6] = system: Bacteroides thetaiotaomicron
# Procedure, shortened: as §1
# [7] = system: Bacteroides uniformis
# Procedure, shortened: as §1
# [8] = system: Bifidobacterium longum subsp. longum
# Procedure, shortened: as §1
# [9] = system: Clostridium difficile
# Procedure, shortened: as §1
# [10] = system: Collinsella aerofaciens
# Procedure, shortened: as §1
SMILES,growth AUC [1],growth AUC [2],growth AUC [3],growth AUC [4],growth AUC [5],growth AUC [6],growth AUC [7],growth AUC [8],growth AUC [9],growth AUC [10]
ClC1=C(Cl)C2(Cl)C3COCC3C1(Cl)C2(Cl)Cl (stereo not given),0.531 (active),0.91,1.11,0.925,1.05,0.871,0.916,0.918,0.966,1.02
O=S(=O)(c1ccc(O)cc1)c1ccc(O)cc1,0.921,0.97,1,1.01,0.977,0.996,0.987,0.949,0.997,0.976
CC1(C)C(C=C(Cl)Cl)C1C(=O)OC(C#N)c1cccc(Oc2ccccc2)c1 (stereo not given),1.06,0.942,1.03,1.02,1.24,0.963,1.01,0.926,0.986,0.966
CCOCN(C(=O)CCl)c1c(C)cccc1CC,0.969,1.01,0.995,1.04,1,0.967,0.968,0.986,0.983,1.03
CS(=O)(=O)c1ccc(C(=O)C2C(=O)CCCC2=O)c([N+](=O)[O-])c1,0.895,0.986,0.946,0.977,0.979,0.972,0.965,0.965,0.986,0.972
OC(c1ccc(F)cc1)(c1cncnc1)c1ccccc1Cl (stereo not given),0.95,0.993,0.951,0.966,0.991,0.942,0.954,1.01,0.966,0.988
COP(=O)(OC)Oc1ccc(SC)c(C)c1,0.861,0.994,0.978,1.03,0.981,0.979,0.982,1,0.999,0.993
CCOc1cc(C(C)(C)C)ccc1C1COC(c2c(F)cccc2F)=N1 (stereo not given),0.955,0.941,1,1.03,1.23,0.978,0.958,1.02,0.942,0.987
COc1ccc(C(c2ccc(OC)cc2)C(Cl)(Cl)Cl)cc1,0.973,0.92,0.849,0.926,0.49 (active),0.776 (active),0.813,0.926,0.988,0.975
CCOP(=S)(OCC)SCS(=O)C(C)(C)C (stereo not given),0.905,0.997,1.02,0.944,1.08,1.02,0.989,1.02,1,0.987
COc1ncc(F)c2nc(S(=O)(=O)Nc3c(F)cccc3F)nn12,0.991,1.02,0.985,1.01,1.13,0.974,1,1.01,0.994,1.01
CC(Cl)(Cl)C(=O)O,0.869,1.05,1.02,1.02,1.02,1.01,1.02,0.983,0.999,1.02
COc1ccc(-c2ccccc2)cc1NNC(=O)OC(C)C,0.865,0.921,0.974,0.991,1.08,0.958,0.942,0.982,0.993,1.05
Clc1ccc(C2(Cn3cncn3)OCCO2)c(Cl)c1,1.03,0.932,0.984,0.934,0.815,0.916,0.985,1.01,0.956,0.913
COP(=S)(OC)Oc1ccc(C#N)cc1,1.1,1,1.03,1.04,1.02,0.989,1.04,1.01,1.03,1.01
C=C(C)[C@H]1Cc2c(ccc3c2O[C@@H]2COc4cc(OC)c(OC)cc4[C@@H]2C3=O)O1,1.07,0.985,0.897,0.947,0.735,0.965,0.813,1,1.03,0.987
OC[C@@H](O)[C@H]1O[C@@H]2O[C@H](C(Cl)(Cl)Cl)O[C@@H]2[C@H]1O (mixture of isomers),0.979,1.02,0.978,1.04,0.952,1.01,1.04,0.969,1.03,0.975
C#CCOS(=O)OC1CCCCC1Oc1ccc(C(C)(C)C)cc1 (mixture of isomers),1.08,0.98,0.976,0.984,0.916,0.991,0.99,0.908,0.956,0.975
CC1(C)[C@H](C=C(Cl)Cl)[C@H]1C(=O)OCc1c(F)c(F)cc(F)c1F,0.957,1.02,0.992,1.07,1.03,0.993,1.04,0.954,1.08,1
CC(Cc1ccc(C(C)(C)C)cc1)CN1CCCCC1 (stereo not given),0.735,0.963,0.951,1.01,1.15,0.974,1.02,0.99,0.971,0.959
Oc1cc(Cl)c(Cl)cc1Cl,0.97,0.934,0.945,0.936,0.913,0.986,0.992,1.02,0.929,0.922
CNC(=O)N(C)c1nc2ccccc2s1,0.902,1.02,0.991,1,0.998,0.999,0.991,0.936,0.978,0.995
C[C@@H](Oc1ccc(Cl)cc1Cl)C(=O)O,1.14,0.98,1,0.925,1.26,1,0.965,0.982,0.949,0.977
CNC(=O)O/N=C(\C)C(C)S(C)=O (stereo not given),0.963,0.997,0.976,0.996,1,0.983,0.997,0.996,1,0.995
CC(Cc1ccc(C(C)(C)C)cc1)CN1C[C@@H](C)O[C@@H](C)C1 (stereo not given in full),1.04,1.03,0.974,1.01,1.07,0.996,1.05,0.992,1.02,1
O=C(NC(=O)c1c(F)cccc1F)Nc1ccc(Cl)cc1,1.14,1.01,0.996,0.998,0.974,0.997,1.01,0.954,1.01,0.955
COP(=S)(OC)SCn1nnc2ccccc2c1=O,1.09,0.98,0.977,0.877,0.883,0.969,0.986,0.949,0.931,0.941
CNC(=O)Oc1cccc2c1OC(C)(C)C2O (stereo not given),1.07,1.01,1.04,1.02,1.06,1.01,0.998,0.967,1.03,1.01
CNC(=O)CSP(=S)(OC)OC,1.19,1,0.994,0.901,0.954,1.01,1,1.01,0.978,0.974
